From PubChem BioAssay AID1611 (NINDS Approved Drug Screening Program, 2009)

Assay: inducers of human heat shock response, cell-based, HSE luciferase (AID 1611)
Details: human cells, HSE-luciferase heat shock reporter; stronger effect = higher value

Compound	fold change
COc1ccc(C2Sc3ccccc3N(CCN(C)C)C(=O)C2OC(C)=O)cc1 (stereo not given)	0.53
CC1(C)O[C@@H]2CC3C4C[C@H](F)C5=CC(=O)CC[C@]5(C)C4[C@@H](O)C[C@]3(C)[C@]2(C(=O)CO)O1 (stereo not given in full)	1.35
C#CCN(C)Cc1ccccc1	1.01
Cc1ccc(S(=O)(=O)NC(=O)NN2CCCCCC2)cc1	0.73
CC(C)COCC(CN(Cc1ccccc1)c1ccccc1)N1CCCC1 (stereo not given)	0.78
c1ccc(CN(CC2=NCCN2)c2ccccc2)cc1	1.78
OC[C@H]1O[C@@H](O[C@@H]2[C@@H](CO)O[C@](O)(CO)[C@H]2O)[C@H](O)[C@@H](O)[C@H]1O	0.82
COc1ccc2cc([C@H](C)C(=O)O)ccc2c1	0.71
CO[C@@H]1[C@@H](OC(N)=O)[C@@H](O)[C@H](Oc2ccc3c(O)c(NC(=O)c4ccc(O)c(CC=C(C)C)c4)c(=O)oc3c2C)OC1(C)C	1.06
CC(C)CC1NC(=O)CNC1=O (stereo not given)	0.55
CN(C)C(=O)Oc1cccc([N+](C)(C)C)c1	1.23
CC/C(=C(\c1ccccc1)c1ccc(OCCN(C)C)cc1)c1ccccc1	0.77
CC(=O)OCC(=O)[C@H]1CCC2C3CCC4=CC(=O)CC[C@]4(C)C3CC[C@@]21C (stereo not given in full)	1.05
Cc1cc(C(C)(C)C)cc(C)c1CC1=NCCN1	1.28
CC[C@H]1OC(=O)[C@H](C)[C@@H](O[C@H]2C[C@@](C)(OC)[C@@H](O)[C@H](C)O2)[C@H](C)[C@@H](O[C@@H]2O[C@H](C)C[C@H](N(C)C)[C@H]2O)[C@](C)(O)C[C@@H](C)CN(C)[C@H](C)[C@@H](O)[C@]1(C)O	293
Cc1nnc(NS(=O)(=O)c2ccc(N)cc2)s1	0.85
C[N+]1(C)C2CC[C@H]1CC(OC(=O)C(O)c1ccccc1)C2 (stereo not given in full)	1.16
CC(=O)N(O)CCCCCNC(=O)CCC(=O)N(O)CCCCCNC(=O)CCC(=O)N(O)CCCCCN	0.7
CC1(C)S[C@@H]2[C@H](NC(=O)[C@H](NC(=O)N3CCNC3=O)c3ccccc3)C(=O)N2C1C(=O)O (stereo not given in full)	0.89
O=C1c2c(O)cccc2Cc2cccc(O)c21	0.93
CCCCc1oc2ccccc2c1C(=O)c1cc(I)c(OCCN(CC)CC)c(I)c1	0.84
NC(N)=O	1.06
CC(Cc1ccc(O)c(O)c1)(NN)C(=O)O (stereo not given)	1.02
CC1(C)O[C@@H]2CC3C4C[C@H](F)C5=CC(=O)C=CC5(C)C4C(O)CC3(C)[C@]2(C(=O)CO)O1 (stereo not given in full)	1.4
COc1cccc(OC)c1C(=O)N[C@@H]1C(=O)N2[C@@H]1SC(C)(C)[C@@H]2C(=O)O	0.82
c1ccc2[nH]c(-c3cscn3)nc2c1	0.81
NC(N)=N/N=C\c1c(Cl)cccc1Cl	0.39

Compound	fold change
CCCCC1(COC(=O)CCC(=O)O)C(=O)N(c2ccccc2)N(c2ccccc2)C1=O	0.82
O=C(O)c1cc(=O)c2ccccc2[nH]1	1.38
NC(N)=NC(N)=Nc1ccccc1	0.95
CN=C(NC#N)NCCSCc1nc[nH]c1C	0.5
COC(=O)Nc1nc2ccc(Sc3ccccc3)cc2[nH]1	0.92
CO[C@@H]1[C@@H](O[C@@H]2O[C@H](C)[C@@H](O[C@H]3C[C@@](C)(O)[C@H](O)[C@H](C)O3)[C@H](N(C)C)[C@H]2O)[C@@H](CC=O)C[C@@H](C)[C@@H](O[C@H]2CC[C@H](N(C)C)[C@@H](C)O2)/C=C/C=C/C[C@H](C)OC(=O)C[C@H]1O	62.6
OCC(O)CN1CCN(c2ccccc2)CC1 (stereo not given)	0.82
COc1ccc(CN(CCN(C)C)c2ccccn2)cc1	1.01
NC[C@@H]1O[C@H](O[C@@H]2[C@@H](CO)OC(O[C@@H]3[C@@H](O)[C@H](N)C[C@H](N)[C@H]3OC3O[C@H](CN)[C@@H](O)[C@H](O)[C@H]3N)[C@@H]2O)[C@H](N)[C@@H](O)[C@@H]1O (stereo not given in full)	0.96
C=Cc1c(C)c2cc3[nH]c(cc4nc(cc5nc(cc1[nH]2)C(C)=C5CCC(=O)O)C(CCC(=O)O)=C4C)c(C)c3C=C	1.09
CN1CCC[C@@H]1CCO[C@](C)(c1ccccc1)c1ccc(Cl)cc1	0.87
CCN(CC)C(=O)c1cccc(C)c1	0.91
CCN(CCCCOC(=O)c1ccc(OC)c(OC)c1)C(C)Cc1ccc(OC)cc1 (stereo not given)	1.27
CCCCCCc1ccc(O)cc1O	1.27
CC(C)[N+]1(C)C2CC[C@@H]1CC(OC(=O)C(CO)c1ccccc1)C2 (stereo not given in full)	0.91
CC(C)=CCC/C(C)=C/CO	3.1
N[C@@H](CCC(=O)N[C@@H](CS)C(=O)NCC(=O)O)C(=O)O	1.11
CN1CCN(CC(=O)N2c3ccccc3C(=O)Nc3cccnc32)CC1	1.06
CCCCCC(=O)O[C@]1(C(C)=O)CCC2C3CCC4=CC(=O)CC[C@]4(C)C3CC[C@@]21C (stereo not given in full)	1.47
NNC(=O)c1ccncc1	0.48
CC(=O)NS(=O)(=O)c1ccc(N)cc1	0.98
c1coc(CNc2ncnc3nc[nH]c23)c1	1.22
CC1(C)S[C@@H]2C(N3C(=O)[C@@H](c4ccccc4)NC3(C)C)C(=O)N2[C@H]1C(=O)O (stereo not given in full)	1.12
O=c1cc[nH]c(=S)[nH]1	0.78
Nc1nc2c(ncn2COCCO)c(=O)[nH]1	1.01
Cc1ccc(C)c(OCCCC(C)(C)C(=O)O)c1	0.57
O=C(C1CCCCC1)N1CC(=O)N2CCc3ccccc3C2C1 (stereo not given)	1.17

Compound	fold change
Cc1cc(-c2ccccc2)nnc1NCCN1CCOCC1	0.98
Cc1ccc(C(=O)c2ccc(CC(=O)O)n2C)cc1	279
CCCCCCOc1ccccc1C(N)=O	0.59
CO/N=C(\C(=O)NC1C(=O)N2C(C(=O)O)=C(CSc3nc(=O)c(O)nn3C)CS[C@H]12)c1csc(N)n1 (stereo not given in full)	0.94
CN1C2CC[C@H]1CC(OC(=O)C(O)c1ccccc1)C2 (stereo not given in full)	1.12
CCOC(N)=O	0.87
O=C(O)c1cn(C2CC2)c2cc(N3CCNCC3)c(F)cc2c1=O	1.5
CCN(CC)CCOC(=O)C(c1ccccc1)c1ccccc1	1.24
O=C(O)CCC(=O)c1ccc(-c2ccccc2)cc1	1.02
CCN(CC)CCOC(=O)c1ccc(N)cc1	0.94
O=C1OCCN1/N=C/c1ccc([N+](=O)[O-])o1	1.79
Nc1ncn([C@@H]2O[C@H](CO)[C@@H](O)[C@H]2O)c(=O)n1	1.3
COC1=CC(=O)C[C@@H](C)[C@]12Oc1c(Cl)c(OC)cc(OC)c1C2=O	0.94
Cn1c(=O)c2c(ncn2CC(O)CO)n(C)c1=O (stereo not given)	1.13
CCn1cc(C(=O)O)c(=O)c2cc(F)c(N3CCNCC3)cc21	1.06
CSc1ccc2c(c1)N(CCC1CCCCN1C)c1ccccc1S2 (stereo not given)	0.58
O=C(O)C1=CCNCC1	1.18
O=C1c2ccc(O)c(O)c2C(=O)c2c(O)ccc(O)c21	0.67
CCCCNc1cc(C(=O)O)cc(S(N)(=O)=O)c1Oc1ccccc1	1.03
Cc1c(C(N)=O)cc([N+](=O)[O-])cc1[N+](=O)[O-]	1.05
CCCc1ncc(C[n+]2ccccc2C)c(N)n1	1.19
CCOc1ccc(Cc2nccc3cc(OCC)c(OCC)cc23)cc1OCC	1.35
CCCCCC(C)N (stereo not given)	1.8
CCc1cc(C(N)=S)ccn1	0.94
Oc1cccc(O)c1	1.06
O=C(CCCN1CC=C(n2c(=O)[nH]c3ccccc32)CC1)c1ccc(F)cc1	0.88
